Measurements: PubChem BioAssay AID1851 (National Center for Advancing Translational Sciences (NCATS), 2009)
Screen size: about 16,000 compounds; about 5,800 (36%) were called active. Not shown: some 23% with an inconclusive outcome. Some of the results follow. A number with no mark means an inactive call. Calls come from the whole dose curve; as a rule, active = well fitted curve in the direction sought with a large enough effect; inconclusive = small, poorly fitted or top-dose-only effect, or effect the other way; inactive = no such curve, though single readings can be large or run the other way.

Molecular target: Cytochrome P450 2C19 (Homo sapiens) (UniProt P33261)
Sequence (P33261 whole entry, looked up): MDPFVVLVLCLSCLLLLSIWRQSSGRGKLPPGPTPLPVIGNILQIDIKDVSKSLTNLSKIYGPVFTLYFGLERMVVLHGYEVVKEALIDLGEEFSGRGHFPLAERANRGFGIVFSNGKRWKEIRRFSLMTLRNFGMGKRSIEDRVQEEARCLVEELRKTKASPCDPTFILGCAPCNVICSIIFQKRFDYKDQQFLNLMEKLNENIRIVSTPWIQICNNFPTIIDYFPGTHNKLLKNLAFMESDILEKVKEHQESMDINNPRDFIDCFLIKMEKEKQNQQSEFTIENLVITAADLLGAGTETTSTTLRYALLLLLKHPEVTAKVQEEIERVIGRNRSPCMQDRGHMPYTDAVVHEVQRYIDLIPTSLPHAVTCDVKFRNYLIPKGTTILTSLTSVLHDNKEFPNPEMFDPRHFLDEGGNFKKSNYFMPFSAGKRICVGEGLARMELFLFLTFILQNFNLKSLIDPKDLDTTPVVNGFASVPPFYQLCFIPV
Test: Cytochrome panel assay with activity outcomes
Conditions: recombinant CYP, pro-luciferin dealkylation, luminescence, p450-cyp2c19; series mostly up to 57.1 µM; activity, negative = inhibition: at the top concentration
% is set by controls: 0 for no effect and ±100 for the full control effect.

| SMILES | AC50 | activity, negative = inhibition |
| --- | --- | --- |
| Nc1nc(Nc2ccccc2)nc2c1ncn2[C@@H]1O[C@@H](CO)[C@H](O)[C@H]1O | 0.631 µM (active) |  |
| Cc1cc(NS(=O)(=O)c2ccc(NC(=O)CN3C(=O)c4ccccc4C3=O)cc2)nc(C)n1 |  | -23.3% |
| Cc1ccc(NC(=O)Nc2nc(-c3ccc(C)s3)cs2)cc1 | 6.31 µM (active) |  |
| O=C(N/N=C/C1C(c2ccccc2)C1(Cl)Cl)c1cccc(Br)c1 (centres undefined) | 7.08 µM (active) |  |
| CC(C)Nc1nc(Oc2ccc(Cl)cc2)cc(C(F)(F)F)n1 | 10 µM (active) |  |
| CC/C=C\CC[C@H](O)C1=CCCCC1=O |  | 13.3% [at 11.4 µM] |
| CCCCNC(=O)Cc1coc2ccc3ccccc3c12 | 3.16 µM (active) |  |
| CN(c1ccccc1)c1nc(-n2ccnc2)nc(-n2ccnc2)n1 | 1.78 µM (active) |  |
| c1ccc2c(c1)ncn2-c1ccc(-c2ccnc(-c3ccncc3)n2)cc1 | 0.2 µM (active) |  |
| CCOc1ccc(NC(=O)CSc2nc(C)c3c(c2C#N)CCCC3)cc1 | 2.82 µM (active) |  |
| O=C(c1ccco1)N1CCC[C@@]2(CCN(c3ccccc3)C2)C1 | 5.01 µM (active) |  |
| CN1CCN(c2ccnc(-c3ccc(N(C)C)cc3)n2)CC1 |  | -40.7% |
| Cc1cc(NC(=O)c2ccc(S(=O)(=O)Nc3ccccc3)cc2)no1 | 5.01 µM (active) |  |
| CC1=CC(=O)CC(C)(C)[C@]1(O)/C=C\C(C)=C\C(=O)O |  | -25.7% [at 11.4 µM] |
| COc1ccc(NS(=O)(=O)c2ccc(I)cc2)cc1N1CCN(C)CC1 |  | -0.637% |
| Cc1ccc(S(=O)(=O)N[C@H](C(=O)Oc2ccc3c(C(F)(F)F)cc(=O)oc3c2)c2ccccc2)cc1 | 20 µM (active) |  |
| N[C@@H](Cc1nn[nH]n1)C(=O)O |  | -17.6% [at 11.4 µM] |
| COc1ccc(CNc2ncncc2-c2ccccc2C)c(OC)c1 | 1.58 µM (active) |  |
| CCC(=O)OCc1c(C(F)(F)F)nn(C)c1Sc1ccc(F)cc1 | 1.41 µM (active) |  |
| N#C/C(=C\c1ccc(O)c(O)c1)C(=O)c1ccc(O)c(O)c1 |  | 0.35% |
| O=C(CSc1nc2ccccc2o1)Nc1nc2ccccc2s1 | 1.78 µM (active) |  |
| Cc1ccc(S(=O)(=O)N[C@H]2COC(=O)[C@@H](Cc3ccccc3)NC(=O)[C@@H](C)COC(=O)C/C=C\[C@@H]2C)cc1 |  | 32% [at 11.4 µM] |

| SMILES | AC50 | activity, negative = inhibition |
| --- | --- | --- |
| Cc1ccc(SCc2ccc(C(=O)Nc3cc([N+](=O)[O-])ccc3C)cc2)cc1 |  | -29.8% |
| O=c1c(-c2ccccc2)nc2cnc(N3CCOCC3)nc2n1-c1ccccc1 |  | -17.9% |
| Cc1ccc(S(=O)(=O)Oc2ccc(C3C4=C(CCCC4=O)OC4=C3C(=O)CCC4)cc2)cc1 | 4.47 µM (active) |  |
| O=C(NC1CCCCC1)C1CC=CCC1C(=O)OCC(Cl)=C(Cl)Cl (centres undefined) | 10 µM (active) |  |
| CN(C)CCOC(=O)[C@@H](c1ccccc1)C1(O)CCCC1 | inactive |  |
| O=C(O)c1nn(-c2ccccc2)ccc1=O |  | -12% |
| CCOC(=O)N1CCN(c2nc(-c3cccs3)cc(C(F)(F)F)n2)CC1 | 3.98 µM (active) |  |
| O=C(NCC1CCCO1)c1nn2c(c1Cl)NC(c1ccc(F)cc1)CC2C(F)(F)F (centres undefined) |  | -14.1% |
| CCOC(=O)c1ccc(S(=O)(=O)N2CCN(C)CC2)cc1 |  | -29.5% |
| NC(=O)c1ccc(C2SCC(=O)N2Cc2ccccc2)cc1 (centres undefined) | 10 µM (active) |  |
| Cn1c(=O)c2[nH]c(CCC(=O)O)nc2n(C)c1=O |  | 12% [at 11.4 µM] |
| Cc1n[nH]c(=O)nc1NCc1ccccc1Cl | 28.2 µM (active) |  |
| O=C1C2=CC[C@@H]3C(=O)N(c4ccc(F)cc4F)C(=O)[C@H]3[C@H]2[C@H](O)[C@H]2O[C@H]12 |  | -24% [at 11.4 µM] |
| CN1C(=O)c2ccccc2C(C(=O)O)C1c1cn(C)c2ccccc12 (centres undefined) |  | -28.2% |
| COc1ccccc1NCc1nnc(SCC(=O)N/N=C/c2ccco2)n1-c1ccc(Cl)cc1Cl | 4.47 µM (active) |  |
| COc1ccc(COc2ccsc2C(=O)Nc2ccc(Cl)c(Cl)c2)cc1 | 7.94 µM (active) |  |
| C#CCCCO/N=C1/C[C@@H](O)[C@@H](O)[C@@H]2[C@@H]3C(=O)N(CC)C(=O)[C@H]3CC[C@H]12 |  | -28.1% [at 11.4 µM] |
| CN(C)CCNC(=O)Cn1nc(-c2ccc(Cl)cc2)ccc1=O |  | -7.39% |
| Cc1cc(-c2ccccc2)nnc1NCCN1CCOCC1 |  | -34.1% [at 25.6 µM] |
| COCCNC(=O)c1onc(CSc2cccc(Cl)c2)c1C(=O)O |  | 6.67% |
| Cc1cc(Oc2ccccc2)nc(-c2ccccc2)n1 | 11.2 µM (active) |  |
| Cc1cc(Oc2ccc(-c3ccccc3)cc2)nc(N2CCOCC2)n1 | 14.1 µM (active) |  |
